HT1080NT lethal = kills 2HG-producing HT-1080-NT fibrosarcoma cells. AID 686970. 1.6% of 360,000 active. HT-1080-NT fibrosarcoma viability, CellTiter-Glo ATP luminescence, 48 h. Potency, µM (series often up to 46.1 µM), hits mostly cytotoxic;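 also: NT is the 2HG producing partner of a matched IDH1 knockdown line; nearly all actives have a fitted effect of over 55% in size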
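A 48-hour cytotoxicity screen used HT-1080-NT cells plated 2 hours before compound delivery. ATP-based CellTiter-Glo luminescence measured viability, normalized to DMSO and no-cell controls.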
KB-3-1 cytotox = KB-3-1 parental cell cytotoxicity | KB-3-1 viability, CellTiter-Glo ATP luminescence, 72 h | Potency, µM (top dose mostly 46.1 µM), usual class: cytotoxic | 1.4% of 400,000 active; also: nearly all actives have a fitted effect of over 60% in size
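Screening of KB-3-1 cells (DMEM, 10% FBS, phenol-red free) ran from lowest to highest compound concentration; after 72 h at 37 °C viability was read luminescently and curves fitted.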
TDP1 cell noCPT = qHTS for Inhibitors of human tyrosyl-DNA phosphodiesterase 1 (TDP1): qHTS in cells in absence of CPT | DT40 Tdp1-/- hTDP1 cells, no CPT, ATP luminescence, 48 h | Potency, µM (highest dose often 46.2 µM), usual class: inhibitors | 15% of 420,000 active; also: nearly all actives have a fitted effect of over 55% in size
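Seeded 400 DT40-hTDP1 cells/well (vehicle DMSO, no 20 nM CPT); pinned compounds; ≥48 hr at 37 °C; CellTiter-Glo luminescence as viability measure.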
DT40 TDP1 CPT = growth inhibition of DT40 Tdp1-/-;hTDP1 cells with camptothecin (screen for TDP1 inhibitors); chicken DT40 Tdp1-/-;hTDP1 cells + 20 nM CPT, ATP luminescence, 48 h; 12% of 420,000 active; Potency, µM (series often up to 46.2 µM), usual class: inhibitors; AID 686979; also: nearly all actives have a fitted effect of over 55% in size
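Chicken DT40 Tdp1-/- cells complemented with human TDP1, 400 cells/well, exposed to compounds plus 20 nM camptothecin for at least 48 h at 37 C; viability read as ATP content by CellTiter-Glo luminescence.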
KB-V1 MDR tox = KB-V1 MDR subline cytotoxicity; 3.4% of 400,000 active; KB-V1 MDR cells viability, CellTiter-Glo, 72 h; Potency, µM (top dose mostly 46.1 µM), hits mostly cytotoxic; also: nearly all actives have a fitted effect of over 60% in size
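Cells of the MDR subline KB-V1 are plated, dosed with compound at multiple concentrations, and incubated 72 h at 37 degrees C; CellTiter-Glo is then added and luminescence read after 10 min.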
HT1080 IDH1KD tx = kills HT-1080 cells with IDH1 knockdown. HT-1080 IDH1 knockdown viability, ATP luminescence, 48 h. 2% of 360,000 active. Potency, µM (series often up to 46.1 µM), most hits filed as cytotoxic. AID 686971
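HT-1080-IDH1KD cells (IDH1 knocked down), 750/well in RPMI with 5% FBS, treated with compound 48 h at 37 degrees C. Viability by CellTiter-Glo luminescence, normalised to DMSO and no-cell wells; concentration-response curves classed.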
Hits are given with their value; - = inactive; ? = inconclusive; . = not tested or not shown; [ ] = another dose, or the depositor's remark. Shown are actives, neighbours in structure and some others; about 19% of the full set was active somewhere. Calls follow the shape of the dose curve; as a rule, active = well fitted curve in the direction sought with a large enough effect; inconclusive = small, poorly fitted or top-dose-only effect, or another doubt; inactive = no such curve, though single readings can be large; an effect the other way counts as inactive or inconclusive.

SMILES | HT1080NT lethal | KB-3-1 cytotox | TDP1 cell noCPT | DT40 TDP1 CPT | KB-V1 MDR tox | HT1080 IDH1KD tx
Cc1ncc([N+](=O)[O-])n1CC(=O)Nc1ccc(F)cc1 | - | - | - | - | - | -
COCCCN1C(=O)C(CC(=O)NCc2cccc3ccccc23)CC(C(=O)N(C(C)C)C(C)C)=C1C (stereo not given) | - | - | ? | - | - | -
Cc1ccc2nc(-c3ccccn3)c(NC3CCCC3)n2c1 | ? | - | 0.33µM | 1.3µM | - | ?
Cn1ccsc1=NC(=O)c1ccccc1F | - | - | - | - | - | -
COc1ccc2c(c1)OC/C(=C\c1ccc(OC)c(O)c1)C2=O | . | . | 1.03µM | 1.46µM | . | .
Cc1cc2c(cc1C)-n1nnnc1C(N1CCN(CC(=O)N3CCCC3)CC1)C(=O)N2 (stereo not given) | - | - | - | - | - | -
O=C(C[C@H]1C=C[C@@H](NC(=O)c2ccncc2)[C@@H](CO)O1)NCC1CC1 | - | - | - | - | - | -
O=c1[nH]c(SCc2ccc(OC(F)(F)F)cc2)nc2c1CCC2 | - | ? | ? | ? | - | -
O=C(C1CCN(S(=O)(=O)c2ccc(Cl)cc2)CC1)N1CCCC1 | - | - | ? | - | - | -
O=C(Nc1cc2c(cc1Br)OCCCO2)c1ccccc1 | - | - | - | - | 20.6µM | -
CCCCc1c(O)nc(SCC(=O)c2ccccc2)[nH]c1=O | - | - | ? | ? | - | ?
CCc1nc2ccccc2[nH]1 | - | - | - | - | - | -
COc1ccc(C(=O)OC(C)C(=O)NC2CCCCC2C)cc1S(=O)(=O)N1CCOCC1 (stereo not given) | - | - | - | - | - | -
Cc1ccc(Nc2sc(C(=O)c3ccccc3)c(N)c2S(=O)(=O)c2ccccc2)c(C)c1 | . | - | 15µM | ? | - | .
Cc1cc2cc(CCNC(=O)c3ccc(S(=O)(=O)N4CCCC4)cc3)c(=O)[nH]c2cc1C | - | . | 20.6µM | 18.4µM | . | -
Fc1cccc(NC(=S)NNc2c3ccccc3nc3ccccc23)c1 | ? | ? | 0.92µM | 1.3µM | ? | 21µM
COc1ccc(NC(=O)c2cc(S(=O)(=O)N3CCc4ccccc43)cn2C)cc1OC | - | - | - | - | - | -
COCCNC(=O)c1c[nH]c2ccc(S(=O)(=O)N3CCc4ccccc43)cc2c1=O | 2.3µM | ? | 6.5µM | 15µM | - | 2.3µM
COc1ccc(/C=C/C(=O)Nc2cccc(S(=O)(=O)NC3=NCCCCC3)c2)c(OC)c1 | -[9.24 µM] | - | 12µM | 16µM | - | -
O=C1CN(c2ccccc2)C(=S)N1C(=O)c1ccc(Br)cc1 | - | - | - | ? | - | -
COc1ccc(C2Nc3cccc4cccc(c34)N2)cc1 | - | - | ? | 21µM | - | -
Fc1cccc(-c2cc3nc4c(c(N5CCC6(CC5)OCCO6)n3n2)CCCC4)c1 | - | - | 23µM | 21µM | - | -
Cn1c(/C(C#N)=C(\O)c2ccc([N+](=O)[O-])cc2)nc2ccccc21 | - | - | 18µM | ? | - | -
COc1ccc(/C=C2\SC(=S)N(CCC(=O)N3CCOCC3)C2=O)cc1 | - | - | ? | ? | - | -
O=C(c1ccc(Cl)c(Cl)c1)N1CCC(=O)N(C(COCc2cccc(Cl)c2)Cc2ccccc2)CC1 (stereo not given) | ? | - | ? | ? | - | ?
SMILES | HT1080NT lethal | KB-3-1 cytotox | TDP1 cell noCPT | DT40 TDP1 CPT | KB-V1 MDR tox | HT1080 IDH1KD tx
NC(=O)CSc1nnc(-c2cccc(S(=O)(=O)N3CCOCC3)c2)n1C1CCCCCC1 | - | - | 7.3µM | 5.8µM | ? | -
COc1ccc(NC(=O)c2c(NCc3cccs3)sc3c2CCCCC3)cc1 | . | - | 9.2µM | 9.2µM | - | .
COc1cc(CN2C[C@@H](CO)O[C@@H](n3cnc4c(N5CCOCC5)ncnc43)C2)cc(OC)c1OC | - | - | - | - | - | -
COCCNC(=O)CSc1nc2ccccc2c(=O)n1CCC(=O)N1CCN(c2ccccc2)CC1 | - | - | - | - | ? | -
C[C@@H]1CCCCO[C@@H](CN(C)C(=O)C2CCCCC2)[C@@H](C)CN([C@H](C)CO)C(=O)c2cc(NC(=O)NC3CCCCC3)ccc2O1 | - | - | ? | 23µM | - | -
O=C(Cn1cnc2c(nnn2Cc2ccc(F)cc2)c1=O)Nc1ccccc1 | - | - | - | - | - | -
O=C(c1ccc(N2CCCC2)c([N+](=O)[O-])c1)N1CCN(S(=O)(=O)c2ccccc2)CC1 | - | - | ? | - | - | -
COc1ccc(NC(=O)C2CCC(C(C)(C)C)CC2)cc1S(=O)(=O)N1CCOCC1 (stereo not given) | - | ? | ? | 21µM | - | -
COc1ccc([C@H]2CN(Cc3ccccc3)C(=O)[C@@H]2CC(=O)Nc2ccccc2)cc1 | - | - | ? | - | ? | -
COc1ccc(CNC(=O)CCc2cn(Cc3cc(C)ccc3C)c3ccccc23)cc1OC | . | . | 5.8µM | 4.6µM | . | .
CCCCCCSc1cccc(-c2nc3ccc(C)cn3c2NC2CCCCC2)c1 | - | - | ? | ? | - | ?
Cc1ccc(NC(=O)CCNC(=O)c2ccc(Cl)cc2)cc1C | - | - | - | - | - | -
COC(=O)c1ccc2nc(-c3ccco3)c(Cc3ccc(OC)cc3C)n2c1 | ? | - | ? | ? | - | 16µM
CC(C)(C)c1ccc(C(=O)c2c[nH]c(C(=O)NCc3cccnc3)c2)cc1 | - | ? | 16µM | 18µM | - | -
Cc1ccc(S(=O)(=O)NC(C)C(=O)NC2CC2)cc1 (stereo not given) | - | - | - | - | - | -
COc1ccc(C)cc1N1C(=N)/C(=C2/Nc3ccccc3S2)C(c2ccccc2)C1=O (stereo not given) | - | ? | 3.7µM | 6.5µM | 21µM | -
CCn1nc(C(=O)Nc2nc(-c3ccccn3)cs2)c2ccccc2c1=O | - | - | 3.3µM | 2.9µM | - | -
CCC(C)NCCCOc1ccc(Cl)cc1C(C)(C)C (stereo not given) | - | - | ? | ? | ? | -
Cc1nc2cncnc2n(Cc2ccccc2)c1=O | . | . | - | - | . | .
Cc1nc2n(c(=O)c1CCN1CCC(c3noc4cc(F)ccc34)CC1)CCC[C@H]2O | . | - | 0.531µM | 0.0944µM | - | .
O=C(CCCOc1ccc(Cl)cc1)NC1CCCCC1 | - | - | - | - | - | -
O=C(Nc1cccc(C(F)(F)F)c1)c1cccc(NS(=O)(=O)c2ccc(O)c(C(=O)O)c2)c1 | - | - | - | - | - | -
CCOc1ccc(N2CC(c3nc4ccccc4n3CCOc3ccccc3OC)CC2=O)cc1 (stereo not given) | . | - | 23µM | ? | - | .
Cc1cc2cc(CCNC(=O)c3ccc(C)c([N+](=O)[O-])c3)c(=O)[nH]c2cc1C | - | - | 13µM | ? | 6.51µM | -
CCOc1ccccc1N1CCN(C(=O)c2ccccc2)CC1 | - | - | - | - | - | -

Screening results as filed in PubChem BioAssay.
